According to PubChem BioAssay (Tox21):
Inconclusive results are not listed. The source made the active and inactive calls. Calls follow the shape of the dose curve; as a rule, active = well fitted cell-killing curve with a large enough effect in the repeat runs; inconclusive = weak or mixed curves, or effect the other way; inactive = flat fitted curve, though single readings scatter.

Experiment: qHTS assay to identify small molecule antagonists of the androgen receptor (AR) signaling pathway using the MDA cell line in the presence of 0.5 nM R1881 - cell viability counter screen (AID 1259242); also: nearly all actives have a fitted effect of over 45% in size
Conditions: MDA-kb2 viability, CellTiter-Fluor protease fluorescence, 16 h; series mostly up to 92.4 µM
Description: U.S. Tox21 Program National Center for Advancing Translational Sciences [NCATS] NIH Chemical Genomics Center [NCGC] U.S. Environmental Protection Agency [EPA] National Institutes of Environmental Health Sciences [NIEHS] National Toxicology Program [NTP] U.S. Food and Drug Administration [FDA] Tox21 Assay Overview: Androgen receptor (AR) is an important member of the nuclear receptor family. Its signaling plays a critical role in AR-dependent prostate cancer and other androgen related diseases. Considerable attention has been given in the past decades to develop methods to study and screen for the environmental chemicals that have the potential to interfere with metabolic homeostasis, reproduction, developmental and behavioral functions. Therefore AR binding assay for screening androgen antagonists can be used to identify potential endocrine disruptors. MDA-kb2 cells (from ATCC, deposited by Wilson et al.) were used to screen for AR inhibitors against Tox21 compound libraries. These cells are human breast carcinoma cells that were stably transfected with a luciferase reporter gene under control of the MMTV promoter that contains response elements for both androgen receptor (AR) and glucocorticoid receptor (GR). The current screening for identification of AR inhibitors against Tox21 libraries used lower concentration of (0.5 nM) R1881 as a stimulator. The cytotoxicity of the Tox21 compound libraries against MDA-kb2 cell line was tested by measuring live-cell protease activity using CellTiter-Fluor assay in the same wells.
Tox21 Assay Protocol Summary: MDA-kb2 cells (cells cultured without CO2) were dispensed at 3,000 cells/well in 4 uL of culture medium into white wall/solid-bottom 1536-well plates (Corning Life Sciences, Corning, NY) using a Multidrop Combi (ThermoFisher Scientific, Waltham, MA) dispenser. After the assay plates were incubated at a 37C and 0% CO2 for 5 hr, 23 nL of compounds dissolved in DMSO, positive controls or DMSO only was transferred to the assay plate by a Pintool station (Kalypsys, San Diego, CA). The transfer of compounds was followed by the addition of 1 uL of 0.5 nM (final concentration) agonist (R1881)/culture medium using a Flying Reagent Dispenser (FRD, Aurora Discovery, San Diego, CA). The plates were incubated at 37C and 0% CO2 for 16 hr. For cytotoxicity assay, 1 uL of CellTiter-Fluor reagent (Promega Corporation, Madison, WI) was added to each well using the FRD and after 30 min incubation at 37C and 0% CO2, The fluorescence intensity was measured using ViewLux plate reader (PerkinElmer, Shelton, CT).

| SMILES | outcome |
| --- | --- |
| O=P1(NCCCl)OCCCN1CCCl (stereo not given) | inactive |
| O=[N+]([O-])c1ccc(Cl)cc1 | inactive |
| COC(C)(C)CCCC(C)C/C=C/C(C)=C/C(=O)OC(C)C (stereo not given) | inactive |
| CN(C)CCC#N | inactive |
| Cc1ccccc1N | inactive |
| OCC(O)CCl (stereo not given) | inactive |
| CC(C)c1cccc(C(C)C)c1O | inactive |
| O=C(O)COc1ccccc1 | inactive |
| O=[N+]([O-])c1cc([As](=O)(O)O)ccc1O | inactive |
| N#Cc1cccc(C#N)c1 | inactive |
| Clc1cnc(Oc2ccc(Oc3ncc(Cl)cc3Cl)cc2)c(Cl)c1 | inactive |
| OCCCCO | inactive |
| OC[C@@H](O)[C@H]1O[C@@H]2O[C@H](C(Cl)(Cl)Cl)O[C@@H]2[C@H]1O | inactive |
| OCc1ccco1 | inactive |
| Cc1cccc(C)c1N | inactive |
| CN(C)NC(=O)CCC(=O)O | inactive |
| CC12CC1(C)C(=O)N(c1cc(Cl)cc(Cl)c1)C2=O (stereo not given) | inactive |
| N#Cc1ccccn1 | inactive |
| CN(C)C(=O)Nc1cccc(C(F)(F)F)c1 | inactive |
| O=C(O)c1cc(Oc2ccc(C(F)(F)F)cc2Cl)ccc1[N+](=O)[O-] | inactive |

| SMILES | outcome |
| --- | --- |
| COC(=O)Nc1cccc(OC(=O)Nc2cccc(C)c2)c1 | inactive |
| O=S(=O)(O)OOS(=O)(=O)O | inactive |
| CCOC(=O)CC(SP(=O)(OC)OC)C(=O)OCC (stereo not given) | inactive |
| CNC(=O)O/N=C(\SC)C(=O)N(C)C | inactive |
| CCNc1nc(Cl)nc(NC(C)C)n1 | inactive |
| CNC(=O)O/N=C/C(C)(C)SC | inactive |
| CC[N+](=O)[O-] | inactive |
| COP(=S)(OC)Oc1ccc(SC)c(C)c1 | inactive |
| Cc1cc(Cl)ccc1OC(C)C(=O)O (stereo not given) | inactive |
| CCOP(=S)(OCC)Oc1ccc([N+](=O)[O-])cc1 | inactive |
| C=CC(=O)OCC(CC)CCCC (stereo not given) | inactive |
| CN(C)C(=O)Cl | inactive |
| O=C(O)CCCc1ccc(N(CCCl)CCCl)cc1 | inactive |
| C[C@H]1C(=O)O[C@@H]2CCN3CC=C(COC(=O)[C@](C)(O)[C@]1(C)O)[C@H]23 | inactive |
| COP(=S)(OC)SCN1C(=O)c2ccccc2C1=O | inactive |
| C=CCN=C=S | inactive |
| Oc1ccc(Cl)cc1 | inactive |
| CC(C)CCCCCCOC(=O)c1ccccc1C(=O)OCCCCCCC(C)C | inactive |
| C[C@]12CC[C@H](O)CC1=CC[C@@H]1[C@@H]2CC[C@]2(C)C(=O)CC[C@@H]12 | inactive |
| N#CN=C(N)N | inactive |
